In PubChem BioAssay (NCI):
The panel holds about 83,000 compounds, 20% with a hit somewhere; the sample as a whole holds those more often.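 48-hour exposure, single concentration, 96-well plates; percent growth endpoint where 0 means no net growth. Active: below 10.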 The source made the active and inactive calls.

Tests used:
Assay in all cases: NCI-60 one-dose screen, 48 h (100 = growth as untreated, 0 = no growth, -100 = all killed)
Conditions in all cases: 10 µM unless noted
SR leukemia = tested on: SR leukemia
RPMI-8226 leukemia = tested on: RPMI-8226 leukemia
OVCAR-8 ovarian = tested on: OVCAR-8 ovarian
OVCAR-5 ovarian = tested on: OVCAR-5 ovarian
OVCAR-4 ovarian = tested on: OVCAR-4 ovarian
SK-OV-3 ovarian = tested on: SK-OV-3 ovarian
IGROV1 ovarian = tested on: IGROV1 ovarian
OVCAR-3 ovarian = tested on: OVCAR-3 ovarian
HS 578T breast = tested on: HS 578T breast
NCI/ADR-RES ovarian = tested on: NCI/ADR-RES ovarian

Measured: growth

O=C(C(=O)N1CCOCC1)c1ccc(O[C@H]2O[C@H](CO)[C@@H](O)[C@H](O)[C@@H]2O)cc1
inactive: SR leukemia 94.6% | RPMI-8226 leukemia 96.8% | OVCAR-8 ovarian 109% | OVCAR-5 ovarian 98.6% | OVCAR-4 ovarian 105% | SK-OV-3 ovarian 106% | IGROV1 ovarian 106% | OVCAR-3 ovarian 121% | HS 578T breast 183% | NCI/ADR-RES ovarian 105%

COc1cc(NC(C)CCCN)c2nccc(C)c2c1OC (stereo not given)
inactive: SR leukemia 69.4% | RPMI-8226 leukemia 65.7% | OVCAR-8 ovarian 98.2% | OVCAR-5 ovarian 91.8% | OVCAR-4 ovarian 29% | SK-OV-3 ovarian 96.1% | IGROV1 ovarian 92.8% | OVCAR-3 ovarian 44.4% | HS 578T breast 87.3% | NCI/ADR-RES ovarian 98.2%

CCC(CCCN1C(=O)c2ccccc2C1=O)Nc1cc(OC)cc2cccnc12 (stereo not given)
active: IGROV1 ovarian -7.61%
inactive: SR leukemia 73.5% | RPMI-8226 leukemia 102% | OVCAR-8 ovarian 96.1% | OVCAR-5 ovarian 89.6% | OVCAR-4 ovarian 39.9% | SK-OV-3 ovarian 107% | OVCAR-3 ovarian 106% | HS 578T breast 84.5% | NCI/ADR-RES ovarian 99.5%

Nc1nc2c(c3cnccc13)C(c1cccc(Cl)c1)Cc1cnccc1-2 (stereo not given)
inactive: SR leukemia 19.5% | OVCAR-8 ovarian 29.3% | OVCAR-5 ovarian 40.4% | OVCAR-4 ovarian 32.1% | SK-OV-3 ovarian 32% | IGROV1 ovarian 35.9% | OVCAR-3 ovarian 10.1% | HS 578T breast 38.9%
active: RPMI-8226 leukemia 8.24% | NCI/ADR-RES ovarian 6.79%

Cn1c2c(cc(S(=O)(=O)c3ccccc3)c1=O)CCc1c-2cnn1-c1ccc(Cl)cc1
active: OVCAR-8 ovarian -48.4% | OVCAR-4 ovarian -9.94% | SK-OV-3 ovarian 1.98% | HS 578T breast -10.1%
inactive: SR leukemia 52% | RPMI-8226 leukemia 49.3% | OVCAR-5 ovarian 26.2% | IGROV1 ovarian 50.6% | OVCAR-3 ovarian 56.4% | NCI/ADR-RES ovarian 39.3%

NC(=O)c1c(Nc2ccccc2)nn2cc(-c3nc4ccccc4s3)c(N)nc12
inactive: SR leukemia 82.8% | RPMI-8226 leukemia 96.4% | OVCAR-8 ovarian 102% | OVCAR-5 ovarian 104% | OVCAR-4 ovarian 97.1% | SK-OV-3 ovarian 94.8% | IGROV1 ovarian 93.3% | OVCAR-3 ovarian 107% | HS 578T breast 93.3% | NCI/ADR-RES ovarian 98.9%

Cc1nc(NC(=S)Nc2ccc(F)cc2)sc1C(=O)NNC(=S)Nc1ccc(F)cc1
inactive: SR leukemia 81.6% | OVCAR-8 ovarian 87.4% | OVCAR-5 ovarian 86.3% | OVCAR-4 ovarian 42.8% | SK-OV-3 ovarian 94% | IGROV1 ovarian 51.7% | OVCAR-3 ovarian 56.6% | HS 578T breast 72.4% | NCI/ADR-RES ovarian 78.1%
active: RPMI-8226 leukemia -16.8%

COc1ccc2c(c1)/C(=C/c1c(-c3cc(OC)c(OC)c(OC)c3)nc3sccn13)C(=O)N2
inactive: RPMI-8226 leukemia 60.7% | OVCAR-8 ovarian 105% | OVCAR-5 ovarian 85.2% | OVCAR-4 ovarian 95.8% | SK-OV-3 ovarian 106% | IGROV1 ovarian 29.2% | OVCAR-3 ovarian 99.5% | HS 578T breast 85.7% | NCI/ADR-RES ovarian 98.9%
active: SR leukemia -41.1%

Cc1ccc(NCc2cn(-c3ccc(C(=O)O)cc3)nc2-c2ccc(C(=O)O)cc2)cc1
inactive: SR leukemia 103% | RPMI-8226 leukemia 109% | OVCAR-8 ovarian 97.8% | OVCAR-5 ovarian 106% | OVCAR-4 ovarian 109% | SK-OV-3 ovarian 102% | IGROV1 ovarian 107% | OVCAR-3 ovarian 101% | HS 578T breast 101% | NCI/ADR-RES ovarian 102%

Cc1nnc(-c2cc3c(ccc4ccccc43)oc2=O)c2cn(-c3ccc(Cl)cc3)nc12
inactive: SR leukemia 80.4% | RPMI-8226 leukemia 75% | OVCAR-8 ovarian 96.3% | OVCAR-5 ovarian 108% | OVCAR-4 ovarian 83.8% | SK-OV-3 ovarian 91.7% | IGROV1 ovarian 87% | OVCAR-3 ovarian 89.8% | HS 578T breast 93.8% | NCI/ADR-RES ovarian 96.3%

CCOC(=O)C1=C(c2ccccc2)NC(=O)NC1CN1C(=O)c2ccccc2C1=O (stereo not given)
inactive: RPMI-8226 leukemia 97.9% | OVCAR-8 ovarian 111% | OVCAR-5 ovarian 100% | OVCAR-4 ovarian 107% | SK-OV-3 ovarian 113% | IGROV1 ovarian 98.4% | OVCAR-3 ovarian 111% | HS 578T breast 105% | NCI/ADR-RES ovarian 103%
active: SR leukemia -32.9%

CC(=O)NCCN
inactive: SR leukemia 97% | RPMI-8226 leukemia 105% | OVCAR-8 ovarian 93.4% | OVCAR-5 ovarian 102% | OVCAR-4 ovarian 115% | SK-OV-3 ovarian 116% | IGROV1 ovarian 111% | OVCAR-3 ovarian 113% | HS 578T breast 103% | NCI/ADR-RES ovarian 113%

[N-]=[N+]=Nc1ncc(-c2ccc(C(F)(F)F)cc2)c(NC2CCCCCC2)n1
inactive: OVCAR-8 ovarian 37.2% [100 µM] | OVCAR-5 ovarian 65% [100 µM] | OVCAR-4 ovarian 28.9% [100 µM] | SK-OV-3 ovarian 71.6% [100 µM] | IGROV1 ovarian 36.3% [100 µM] | HS 578T breast 52.3% [100 µM] | NCI/ADR-RES ovarian 43.7% [100 µM]
active: SR leukemia -21.8% [100 µM] | RPMI-8226 leukemia -21% [100 µM] | OVCAR-3 ovarian 7.63% [100 µM]

COc1ccc(-n2nnnc2-c2cn[nH]c2C(F)(F)F)cc1
active: IGROV1 ovarian -28.4%
inactive: SR leukemia 73.4% | RPMI-8226 leukemia 92.1% | OVCAR-8 ovarian 95.5% | OVCAR-5 ovarian 108% | OVCAR-4 ovarian 79.1% | SK-OV-3 ovarian 103% | OVCAR-3 ovarian 104% | HS 578T breast 101% | NCI/ADR-RES ovarian 129%

CCCCCCCCCCCCCCCCNC(=S)N/N=C/c1ccc(O)cc1O
inactive: SR leukemia 41.2% | RPMI-8226 leukemia 59.7% | OVCAR-8 ovarian 56.2% | OVCAR-5 ovarian 95.3% | OVCAR-4 ovarian 66.9% | SK-OV-3 ovarian 87.7% | IGROV1 ovarian 55.2% | OVCAR-3 ovarian 73.1% | HS 578T breast 97.6% | NCI/ADR-RES ovarian 69.9%

Nc1nc2c(c3cnccc13)C(c1cccc(Br)c1)Cc1cnccc1-2 (stereo not given)
inactive: SR leukemia 17.8% | OVCAR-8 ovarian 28.8% | OVCAR-5 ovarian 43.9% | OVCAR-4 ovarian 37.5% | SK-OV-3 ovarian 30.8% | IGROV1 ovarian 27.9% | HS 578T breast 42.3%
active: RPMI-8226 leukemia -2.76% | OVCAR-3 ovarian 1.08% | NCI/ADR-RES ovarian -4.12%

Cc1ccc(OCCn2ccc(=O)n(CCOc3ccc(Cl)cc3C(=O)c3cc(C)cc(C)c3)c2=O)cc1
inactive: SR leukemia 19.7% | RPMI-8226 leukemia 34.1% | OVCAR-8 ovarian 70% | OVCAR-5 ovarian 87.2% | OVCAR-4 ovarian 47.3% | SK-OV-3 ovarian 59.8% | IGROV1 ovarian 61.4% | OVCAR-3 ovarian 25.1% | HS 578T breast 37.2% | NCI/ADR-RES ovarian 20.1%

O=C1OC(c2ccc(-c3ccccc3)cc2)=C/C1=C/c1c2ccccc2cc2ccccc12
inactive: SR leukemia 81.2% | RPMI-8226 leukemia 85.3% | OVCAR-8 ovarian 97.6% | OVCAR-5 ovarian 83.7% | OVCAR-4 ovarian 95.7% | SK-OV-3 ovarian 96% | IGROV1 ovarian 101% | OVCAR-3 ovarian 97.9% | HS 578T breast 89.8% | NCI/ADR-RES ovarian 96.5%

c1ccc(-c2cn3ccnc3c(-c3ccc4ncn(C5CCCCC5)c4c3)n2)cc1
inactive: SR leukemia 40.2% | RPMI-8226 leukemia 14.3% | OVCAR-8 ovarian 36.1% | OVCAR-5 ovarian 92.1% | OVCAR-4 ovarian 65.5% | SK-OV-3 ovarian 92.5% | IGROV1 ovarian 88% | OVCAR-3 ovarian 58.2% | HS 578T breast 76.2% | NCI/ADR-RES ovarian 49.5%

O=C(/C=C1\C(=O)N(Cc2ccc([N+](=O)[O-])cc2)c2ccccc21)c1ccc(OCCN2CCCCC2)cc1
active: SR leukemia -27.9% | RPMI-8226 leukemia -36% | OVCAR-8 ovarian 0.287% | OVCAR-5 ovarian -40.6% | OVCAR-4 ovarian -58.8% | IGROV1 ovarian -49.3% | OVCAR-3 ovarian -93.8% | HS 578T breast 6.94% | NCI/ADR-RES ovarian 6.18%
inactive: SK-OV-3 ovarian 85%

CC(C)CCCCCOC(=O)c1ccccc1SSc1ccccc1C(=O)OCCCCCC(C)C
inactive: SR leukemia 86.9% | RPMI-8226 leukemia 88.8% | OVCAR-8 ovarian 104% | OVCAR-5 ovarian 106% | OVCAR-4 ovarian 109% | SK-OV-3 ovarian 108% | IGROV1 ovarian 116% | OVCAR-3 ovarian 111% | HS 578T breast 104% | NCI/ADR-RES ovarian 107%

O=C1/C(=N\c2cc(=O)[nH]n2S(=O)(=O)c2ccccc2)Nc2ccccc21
inactive: SR leukemia 89.7% | RPMI-8226 leukemia 95.2% | OVCAR-8 ovarian 102% | OVCAR-5 ovarian 105% | OVCAR-4 ovarian 98.4% | SK-OV-3 ovarian 105% | IGROV1 ovarian 100% | OVCAR-3 ovarian 104% | HS 578T breast 91% | NCI/ADR-RES ovarian 101%

COc1ccc(Cn2cc3c(c2)-c2oncc2CC3)cc1OC
active: SK-OV-3 ovarian -12.4% | OVCAR-3 ovarian -27.4% | HS 578T breast 2.04% | NCI/ADR-RES ovarian 1.63%
inactive: SR leukemia 16.8% | RPMI-8226 leukemia 35.1% | OVCAR-8 ovarian 24.5% | OVCAR-5 ovarian 40.3% | OVCAR-4 ovarian 43.4% | IGROV1 ovarian 17.6%

CCCC(C)c1cc(Cc2cc(Cl)cc(Cl)c2O)c(O)c(Cc2cc(Cl)cc(Cl)c2O)c1 (stereo not given)
inactive: OVCAR-8 ovarian 15% | OVCAR-5 ovarian 33.8% | OVCAR-4 ovarian 22% | SK-OV-3 ovarian 14.6% | IGROV1 ovarian 28.1% | OVCAR-3 ovarian 16.2%
active: SR leukemia 5.98% | RPMI-8226 leukemia -2.65% | HS 578T breast 1.09% | NCI/ADR-RES ovarian 2.52%

CCOC(=O)NNc1[nH]c(-c2ccc(OC)cc2)cc1C#N
inactive: RPMI-8226 leukemia 91.2% | OVCAR-8 ovarian 99.5% | OVCAR-5 ovarian 87.7% | OVCAR-4 ovarian 153% | SK-OV-3 ovarian 111% | IGROV1 ovarian 57.5% | OVCAR-3 ovarian 107% | HS 578T breast 96.3% | NCI/ADR-RES ovarian 88.9%
active: SR leukemia -2.04%

COc1cccc(Cn2cc3c(c2)-c2oncc2CC3)c1
inactive: SR leukemia 13.8% | RPMI-8226 leukemia 37.6% | OVCAR-8 ovarian 32.3% | OVCAR-5 ovarian 42.6% | OVCAR-4 ovarian 50.9% | IGROV1 ovarian 20.1%
active: SK-OV-3 ovarian 1.4% | OVCAR-3 ovarian -30.4% | HS 578T breast 8.85% | NCI/ADR-RES ovarian 6.75%

Brc1ccc(-c2nc3ccccc3s2)cc1
inactive: SR leukemia 86.9% | RPMI-8226 leukemia 94.4% | OVCAR-8 ovarian 106% | OVCAR-5 ovarian 90.9% | OVCAR-4 ovarian 93.5% | SK-OV-3 ovarian 91.8% | IGROV1 ovarian 73.9% | OVCAR-3 ovarian 99% | HS 578T breast 89.6% | NCI/ADR-RES ovarian 99.3%

COC(=O)[C@@H]1[C@H](O)[C@H](C)[C@H](O)[C@H](C)/C=C\C=C(C)C(=O)Nc2c(C)c(OC(C)=O)c3c(c2O)C(=O)C(C)=C2OCOC(=C23)C(C)=C[C@@](C)(O)[C@H](O)[C@@H](C)[C@H]1OC(C)=O
active: IGROV1 ovarian 3.5%
inactive: SR leukemia 121% | RPMI-8226 leukemia 97.8% | OVCAR-8 ovarian 104% | OVCAR-5 ovarian 108% | OVCAR-4 ovarian 96.4% | SK-OV-3 ovarian 109% | OVCAR-3 ovarian 137% | HS 578T breast 127% | NCI/ADR-RES ovarian 114%
